{"source": "the antibiotic and cytotoxicity screens of Wong et al. (2023)", "note": "Out of some 39,000 compounds screened, about 1,500 (3.8%) were called active. Shown is part of a subset that was picked to be rich in actives."}
{"system": "HSkMC (human skeletal muscle cells)", "test": "cytotoxicity call (relative viability < 0.9)", "conditions": "10 µM"}
{"molecule": "C[C@@H]1CN([C@H](C)CO)S(=O)(=O)c2ccc(C3=CCCC3)cc2O[C@@H]1CN(C)C(=O)c1cnccn1", "cytotoxicity call": "inactive"}
{"molecule": "COC(=O)[C@@H]1OC(=O)[C@H]2O[C@@]23[C@]2(C)[C@@H](O)C[C@H]4C(C)(C)[C@H](OC(C)=O)C[C@H](OC(C)=O)[C@]4(C)[C@@H]2CC[C@@]13C", "cytotoxicity call": "inactive"}
{"molecule": "C1CCC(C(CC2CCCCN2)C2CCCCC2)CC1.O=C(O)C=CC(=O)O", "note": "(configuration not stated)", "cytotoxicity call": "active"}
{"molecule": "CC(C)NC(=O)N(C)C[C@@H]1Oc2ccc(NS(=O)(=O)c3cccs3)cc2CC(=O)N([C@@H](C)CO)C[C@H]1C", "cytotoxicity call": "inactive"}
{"molecule": "COc1ccc(NC(=O)N(C)C[C@H]2OCCCC[C@H](C)Oc3ccc(NC(=O)Nc4ccc(C(F)(F)F)cc4)cc3C(=O)N([C@@H](C)CO)C[C@@H]2C)cc1", "cytotoxicity call": "inactive"}
{"molecule": "COc1ccc2c3c([nH]c2c1)[C@@H](CO)N(CC1CCCC1)C[C@]13CCN(CC1)C(=O)c1ccc(cc1)F", "cytotoxicity call": "active"}
{"molecule": "CCNC(=S)N1CCOCC1", "cytotoxicity call": "inactive"}
{"molecule": "CC(C)(C)C(=O)OCOP(=O)(OCOC(=O)C(C)(C)C)C(C)(Oc1ccc(O)cc1)P(=O)(OCOC(=O)C(C)(C)C)OCOC(=O)C(C)(C)C", "cytotoxicity call": "inactive"}
{"molecule": "COc1ccc(NC(=O)Nc2ccc3c(c2)C(=O)N([C@H](C)CO)C[C@@H](C)[C@@H](CN(C)Cc2ccc(Cl)c(Cl)c2)OCCCC[C@H](C)O3)cc1", "cytotoxicity call": "inactive"}
{"molecule": "COc1ccc(S(=O)(=O)Nc2ccc3c(c2)C(=O)N([C@@H](C)CO)C[C@@H](C)[C@H](CN(C)C(=O)NC(C)C)O3)cc1", "cytotoxicity call": "inactive"}
{"molecule": "COc1ccc(CN(C)C[C@H]2OCCCC[C@H](C)Oc3ccc(NC(=O)Nc4cccc5ccccc45)cc3C(=O)N([C@@H](C)CO)C[C@@H]2C)cc1", "cytotoxicity call": "inactive"}
{"molecule": "Cc1ccc(S(=O)(=O)N[C@H]2C=C[C@H](CC(=O)NCCN3CCCCC3)O[C@@H]2CO)cc1", "cytotoxicity call": "inactive"}
{"molecule": "C[C@@H]1CN([C@@H](C)CO)C(=O)c2cc(NS(C)(=O)=O)ccc2O[C@@H]1CN(C)C(=O)Nc1ccc(C(F)(F)F)cc1", "cytotoxicity call": "inactive"}
{"molecule": "COc1ccc(S(=O)(=O)N(C)C[C@H]2Oc3ccc(NC(=O)CCCN(C)C)cc3CC(=O)N([C@@H](C)CO)C[C@@H]2C)cc1", "cytotoxicity call": "inactive"}
{"molecule": "CCOc1ccc(C(=O)Nc2ccc(N3CCN(C(=O)c4cccs4)CC3)c(Cl)c2)cc1Br", "cytotoxicity call": "inactive"}
{"molecule": "C[C@@H]1CCCCO[C@@H](CN(C)C(=O)Nc2ccc(F)cc2)[C@@H](C)CN([C@H](C)CO)C(=O)c2cc(NC(=O)C3CCCCC3)ccc2O1", "cytotoxicity call": "inactive"}
{"molecule": "Cc1ccc(S(=O)(=O)N(C)C[C@@H]2Oc3c(NC(=O)Nc4ccc(C(F)(F)F)cc4)cccc3C(=O)N([C@H](C)CO)C[C@@H]2C)cc1", "cytotoxicity call": "inactive"}
{"molecule": "C[C@@H]1CN([C@H](C)CO)C(=O)Cc2cc(NS(=O)(=O)c3cccs3)ccc2O[C@H]1CN(C)S(=O)(=O)c1ccc(F)cc1", "cytotoxicity call": "inactive"}
{"molecule": "C[C@H]1CN([C@@H](C)CO)C(=O)c2cccc(NC(=O)Nc3ccc(C(F)(F)F)cc3)c2O[C@H]1CN(C)C(=O)NC1CCCCC1", "cytotoxicity call": "inactive"}
{"molecule": "C[C@@H]1CN([C@@H](C)CO)C(=O)Cc2cc(NC(=O)Nc3ccc(F)cc3)ccc2O[C@H]1CN(C)Cc1ccc(Cl)c(Cl)c1", "cytotoxicity call": "active"}
{"molecule": "C[C@H]1O[C@@H]2[C@H](O[C@@H]1C)N(S(C)(=O)=O)CCN2S(C)(=O)=O", "cytotoxicity call": "inactive"}
{"molecule": "CC(=O)OCC(=O)NCCCOc1cccc(CN2CCCCC2)c1.Cl", "cytotoxicity call": "inactive"}
{"molecule": "C[C@@H]1CN([C@H](C)CO)C(=O)c2cc(NC(=O)Nc3ccc(F)cc3)ccc2O[C@H]1CN(C)CC1CCCCC1", "cytotoxicity call": "inactive"}
{"molecule": "[N-]=[N+]=NCCOCCNC(=O)CCCOc1ccc(CS(=O)c2nnc(-c3ccc(F)cc3)o2)nc1", "note": "(configuration not stated)", "cytotoxicity call": "active"}
{"molecule": "CCN(CCO)C(=O)C1CN(C(C)=O)C1", "cytotoxicity call": "inactive"}
{"molecule": "Cc1noc(C)c1NC(=O)Nc1ccc2c(c1)C(=O)N([C@H](C)CO)C[C@H](C)[C@H](CN(C)Cc1ccncc1)OCCCC[C@H](C)O2", "cytotoxicity call": "inactive"}
{"molecule": "C[C@H]1CN([C@@H](C)CO)C(=O)Cc2cc(NC(=O)Cc3cn(C)c4ccccc34)ccc2O[C@H]1CN(C)C(=O)Nc1cccc2ccccc12", "cytotoxicity call": "inactive"}
{"molecule": "CCCNc1nc(Nc2ccc(C#N)cc2)ncc1C#CCCCNC(=O)[C@H](C)N(C)C(=O)/C=C/CN(C)C", "cytotoxicity call": "active"}
{"molecule": "COC1=C(OC)C(=O)C(C/C=C(\\C)CC/C=C(\\C)CC/C=C(\\C)CC/C=C(\\C)CC/C=C(\\C)CC/C=C(\\C)CC/C=C(\\C)CC/C=C(\\C)CC/C=C(\\C)CCC=C(C)C)=C(C)C1=O", "cytotoxicity call": "inactive"}
{"molecule": "C[C@@H]1CN([C@@H](C)CO)C(=O)c2cc(-c3cccc(C(=O)N(C)C)c3)cnc2O[C@@H]1CN(C)C(=O)Cc1ccccn1", "cytotoxicity call": "inactive"}
{"molecule": "COc1ccc(C(=O)O)cc1", "cytotoxicity call": "inactive"}
{"molecule": "Cc1ccc2[nH]c(=O)c(C3=NN(C(=O)CCC(=O)O)[C@H](c4ccc(Br)cc4)C3)c(-c3ccccc3)c2c1", "cytotoxicity call": "inactive"}
{"molecule": "C[C@@H]1CCCCO[C@@H](CN(C)Cc2ccc(C(F)(F)F)cc2)[C@H](C)CN([C@H](C)CO)C(=O)c2cc(NC(=O)NC3CCCCC3)ccc2O1", "cytotoxicity call": "inactive"}
{"molecule": "C/C=C1\\NC(=O)[C@H]2CSSCC/C=C/[C@H](CC(=O)N[C@H](C(C)C)C(=O)N2)OC(=O)[C@H](C(C)C)NC1=O", "cytotoxicity call": "active"}
{"molecule": "COC(=O)C[C@](O)(CCCC(C)(C)O)C(=O)O[C@@H]1C(OC)=C[C@]23CCCN2CCc2cc4c(cc2[C@H]13)OCO4", "cytotoxicity call": "active"}
{"molecule": "COc1ccc(CN(C)C[C@@H]2Oc3ccc(NC(=O)Nc4cccc5ccccc45)cc3CC(=O)N([C@H](C)CO)C[C@@H]2C)cc1", "cytotoxicity call": "inactive"}
{"molecule": "C[C@H]1CN([C@@H](C)CO)C(=O)c2cc(NC(=O)c3ccncc3)ccc2O[C@H]1CN(C)Cc1ccncc1", "cytotoxicity call": "inactive"}
{"molecule": "CO[C@H]1C[C@@H](O[C@@H]2/C(C)=C/C[C@@H]3C[C@@H](C[C@]4(CC[C@H](C)[C@@H](C5CCCCC5)O4)O3)OC(=O)[C@@H]3C=C(C)/C(=N/O)[C@H]4OC/C(=C\\C=C\\[C@@H]2C)[C@]43O)O[C@@H](C)[C@@H]1O", "cytotoxicity call": "inactive"}
{"molecule": "COc1ccccc1C#Cc1cnc2c(c1)C(=O)N([C@@H](C)CO)C[C@@H](C)[C@@H](CN(C)S(=O)(=O)c1cn(C)cn1)O2", "cytotoxicity call": "inactive"}
{"molecule": "NS(=O)(=O)C#Cc1ccccc1", "cytotoxicity call": "active"}
{"molecule": "CCCCc1oc2ccc(NS(C)(=O)=O)cc2c1C(=O)c1ccc(OCCCN(CCCC)CCCC)cc1.Cl", "cytotoxicity call": "active"}
{"molecule": "C[C@H]1CN([C@@H](C)CO)C(=O)Cc2cc(NC(=O)Nc3cccc4ccccc34)ccc2O[C@@H]1CN(C)CC1CCCCC1", "cytotoxicity call": "active"}
